Reference: PubChem BioAssay (NCATS)
Results filed as inconclusive are left out. Active and inactive are the calls of the source. Unless noted, calls come from the whole dose curve; as a rule, active = well fitted curve in the direction sought with a large enough effect; inconclusive = small, poorly fitted or top-dose-only effect, or another doubt; inactive = no such curve, though single readings can be large; an effect the other way counts as inactive or inconclusive.

Columns and labels:
[1] = target: Lysosomal acid glucosylceramidase (Homo sapiens) (UniProt P04062); assay: Glucocerebrosidase-p2 (AID 348; in the data active = potency below about 10 µM; note: potency is the fitted concentration of half-maximal effect); conditions: purified GBA, blue fluorogenic substrate, 40 min
Outline: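 Compounds titrated from 0.6 nM upwards against 0.2 nM enzyme in pH 5.9 citric acid/KH2PO4, taurocholate, tween-20; blue fluorogenic substrate 80 uM, 40 min room temperature, stopped and read Ex 365/Em 440 for AC50.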

[2] = AP1 Signaling Pathway (AID 357; active = well fitted curve in either direction with a large enough effect, not every such curve was filed as active; note: % is set by controls: 0 for no effect and ±100 for the full control effect); conditions: ME-180 AP-1-bla reporter, EGF-induced, beta-lactamase ratio, 5 h; at 7.69 µM (top of the series) unless noted
Outline: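 AP-1-bla ME-180 cells with beta-lactamase reporter under AP-1 response element, stimulated with EC50 EGF; compounds titrated, 5 hours at 37 degrees Celsius. CCF4 read at 460/530 nm ratio; positive and negative modulators judged by AC50.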

[3] = Stat Signaling Pathway (AID 446; active = well fitted curve in either direction with a large enough effect, not every such curve was filed as active;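 note: ME-180 cervical cancer cells given 40 pM IL-6 alongside compound; SIE-controlled beta-lactamase reporter measured as 460/530 nm FRET emission ratio; % is set by controls: 0 for no effect and ±100 for the full control effect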); conditions: ME-180 SIE beta-lactamase reporter, IL-6 stimulated, 5 h; at 7.69 µM (top of the series) unless noted
Outline: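 ME-180 SIE-bla cells; overnight plating; cpd + IL-6 40 pM, 5 h, 37 C; LiveBLAzer 2.5 h RT; 460/530 nm emission ratio. Normalized to 300 pM IL-6 and 125 nM JAK inhibitor controls.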

[4] = target: 3',5'-cyclic-AMP phosphodiesterase 4B (Homo sapiens) (UniProt Q07343); assay: qHTS Assay for Inhibitors of PDE-IV (AID 607; active = well fitted activation curve with a large enough effect in the main read-out, with a control signal flat, not every such curve was filed as active; note: % of control where 0% means no effect); conditions: HEK293 ACTOne CNG channel cells, membrane potential fluorescence; series mostly up to 22.9 µM
Outline: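 ACTOne HEK293 cells carry a modified cAMP-gated CNG channel and express endogenous PDE4; plated 1000 cells/well, compounds up to 22.9 uM final. Membrane-potential dye fluorescence (ex 535/em 590) was read; parental cells received 10 uM forskolin + 100 uM RO 20-1724.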

[5] = target: ATP-dependent 6-phosphofructokinase (Trypanosoma brucei brucei) (UniProt O15648); assay: qHTS Assay to Find Inhibitors of T. brucei phosphofructokinase: hit validation (AID 492961);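 note: luminescence reports ADP formed as PFK phosphorylates fructose-6-phosphate with ATP; % is set by controls: 0 for no effect and ±100 for the full control effect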; conditions: T. brucei PFK, ADP-Glo luminescence; series mostly up to 51.4 µM
Outline: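 In this biochemical qHTS validation, titrated compounds were tested against 1.25 nM PFK with 0.1 mM ATP and 0.5 mM F6P. Percent activity came from controls lacking or containing enzyme.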

[6] = target: Luciferin 4-monooxygenase (Photinus pyralis) (UniProt P08659); assay: Biochemical firefly luciferase enzyme assay for NPC (AID 624030);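 note: purified P. pyralis luciferase at 10 nM with luciferin and ATP substrate; 0% = DMSO and -100% = full luciferase inhibition by PTC124 control; nearly all actives have a fitted effect of over 70% in size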; conditions: purified P. pyralis luciferase, luminescence, 5 min; series mostly up to 58.6 µM
Outline: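 Direct inhibition of firefly luciferase enzyme (10 nM final, 50 mM Tris Acetate) assessed by luminescence within 5 minutes. Percent activity scaled between DMSO and PTC124 positive control, with concentration-effect curves classified by fit quality and response.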

[7] = S16 Schwann cell viability assay (CellTiter-Glo assay) (AID 624031); conditions: S16 rat Schwann cells viability, 24 h; series mostly up to 57.5 µM;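 note: cellular ATP luminescence as a viability measure; plate controls were DMSO-treated cells for no effect and cell-free wells for full effect; nearly all actives have a fitted effect of over 70% in size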
Outline: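 Native S16 rat Schwann cells in DMEM/10% FBS without phenol red were incubated overnight, then exposed to compounds for 24 h at 37 °C/5% CO2. Viability was read as ATP luminescence (CellTiter-Glo), normalized to no-cell wells and DMSO (0%).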

[8] = S16 Schwann cell PMP22 intronic element firefly luciferase assay (AID 624032); conditions: S16 rat Schwann cells, PMP22 element FLuc, 24 h; series mostly up to 57.5 µM;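 note: plate controls were DMSO for no effect and PTC124 positive control mean for full effect; nearly all actives have a fitted effect of over 30% in size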
Outline: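 Luciferase reporter of PMP22 intronic-element expression in stably transfected S16 rat Schwann cells, read by ONE-Glo luminescence after 24 h compound exposure at 37 C. Activity scaled between DMSO (0%) and positive-control PTC124; concentration-effect curves quality-classified.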

[9] = S16 Schwann cell PMP22 intronic element beta-lactamase assay (AID 624044; calls by dose curve;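 note: 0% = DMSO and -100% = potassium clavulanate positive control; nearly all actives have a fitted effect of over 15% in size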); conditions: S16 rat Schwann cells, PMP22 element beta-lactamase FRET, 24 h; series mostly up to 38.3 µM
Outline: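 Rat S16 Schwann cells with beta-Lac driven by a PMP22 intronic element, compound-treated 24 h at 37 °C. LiveBLAzer FRET B/G read: 460 nm normalized to potassium clavulanate vs DMSO; 535 nm FRET as viability; concentration-effect curves classified.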

[10] = qHTS profiling for inhibitors of Plasmodium falciparum proliferation (AID 504749);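 note: 0% = DMSO vehicle and full inhibition = artemisinin control; nearly all actives have a fitted effect of over 60% in size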; conditions: P. falciparum in erythrocytes, SYBR Green DNA, 72 h, at 28.7 µM (top of the series)
Outline: (§1)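 Three-day growth assay of blood-stage parasites in erythrocytes (0.3% parasitemia, 2.5% hematocrit) at 37 C, 5% CO2, quantified by SYBR Green DNA staining after overnight detergent lysis.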

3D7 = assay: as above; conditions: P. falciparum in erythrocytes, SYBR Green DNA, 72 h; series mostly up to 28.7 µM
Outline: as §1

7G8 = assay: as above; conditions: P. falciparum in erythrocytes, SYBR Green DNA, 72 h; series mostly up to 28.7 µM
Outline: as §1

AA1029 = assay: as above; conditions: P. falciparum in erythrocytes, SYBR Green DNA, 72 h; series mostly up to 28.7 µM
Outline: as §1

AS120 = assay: as above; conditions: P. falciparum in erythrocytes, SYBR Green DNA, 72 h; series mostly up to 28.7 µM
Outline: as §1

ATS189 = assay: as above; conditions: P. falciparum in erythrocytes, SYBR Green DNA, 72 h; series mostly up to 28.7 µM
Outline: as §1

ATS95 = assay: as above; conditions: P. falciparum in erythrocytes, SYBR Green DNA, 72 h; series mostly up to 28.7 µM
Outline: as §1

C2A = assay: as above; conditions: P. falciparum in erythrocytes, SYBR Green DNA, 72 h; series mostly up to 28.7 µM
Outline: as §1

CP185 = assay: as above; conditions: P. falciparum in erythrocytes, SYBR Green DNA, 72 h; series mostly up to 28.7 µM
Outline: as §1

CP191 = assay: as above; conditions: P. falciparum in erythrocytes, SYBR Green DNA, 72 h; series mostly up to 28.7 µM
Outline: as §1

CP192 = assay: as above; conditions: P. falciparum in erythrocytes, SYBR Green DNA, 72 h; series mostly up to 28.7 µM
Outline: as §1

CP194 = assay: as above; conditions: P. falciparum in erythrocytes, SYBR Green DNA, 72 h; series mostly up to 28.7 µM
Outline: as §1

CP201 = assay: as above; conditions: P. falciparum in erythrocytes, SYBR Green DNA, 72 h; series mostly up to 28.7 µM
Outline: as §1

CP203 = assay: as above; conditions: P. falciparum in erythrocytes, SYBR Green DNA, 72 h; series mostly up to 28.7 µM
Outline: as §1

CP211 = assay: as above; conditions: P. falciparum in erythrocytes, SYBR Green DNA, 72 h; series mostly up to 28.7 µM
Outline: as §1

CP215 = assay: as above; conditions: P. falciparum in erythrocytes, SYBR Green DNA, 72 h; series mostly up to 28.7 µM
Outline: as §1

CP217 = assay: as above; conditions: P. falciparum in erythrocytes, SYBR Green DNA, 72 h; series mostly up to 28.7 µM
Outline: as §1

CP237 = assay: as above; conditions: P. falciparum in erythrocytes, SYBR Green DNA, 72 h; series mostly up to 28.7 µM
Outline: as §1

CP238 = assay: as above; conditions: P. falciparum in erythrocytes, SYBR Green DNA, 72 h; series mostly up to 28.7 µM
Outline: as §1

CP247 = assay: as above; conditions: P. falciparum in erythrocytes, SYBR Green DNA, 72 h; series mostly up to 28.7 µM
Outline: as §1

CP250 = assay: as above; conditions: P. falciparum in erythrocytes, SYBR Green DNA, 72 h; series mostly up to 28.7 µM
Outline: as §1

CP252 = assay: as above; conditions: P. falciparum in erythrocytes, SYBR Green DNA, 72 h; series mostly up to 28.7 µM
Outline: as §1

CP256 = assay: as above; conditions: P. falciparum in erythrocytes, SYBR Green DNA, 72 h; series mostly up to 28.7 µM
Outline: as §1

CP260 = assay: as above; conditions: P. falciparum in erythrocytes, SYBR Green DNA, 72 h; series mostly up to 28.7 µM
Outline: as §1

ATP-dependent 6-phosphofructokinase (Trypanosoma brucei brucei), sequence (O15648 whole entry, looked up): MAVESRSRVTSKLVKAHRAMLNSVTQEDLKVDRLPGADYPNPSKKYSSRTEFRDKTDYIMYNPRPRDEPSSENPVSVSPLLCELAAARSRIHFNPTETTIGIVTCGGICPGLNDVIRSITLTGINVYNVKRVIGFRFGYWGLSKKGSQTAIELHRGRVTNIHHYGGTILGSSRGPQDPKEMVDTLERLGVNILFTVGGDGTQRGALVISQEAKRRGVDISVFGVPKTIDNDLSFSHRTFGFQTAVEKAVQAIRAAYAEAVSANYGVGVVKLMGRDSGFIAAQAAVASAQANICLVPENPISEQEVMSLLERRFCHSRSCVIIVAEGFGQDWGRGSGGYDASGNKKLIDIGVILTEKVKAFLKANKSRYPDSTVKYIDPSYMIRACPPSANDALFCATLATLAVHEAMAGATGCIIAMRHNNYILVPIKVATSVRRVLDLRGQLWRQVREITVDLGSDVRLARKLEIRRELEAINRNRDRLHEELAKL
3',5'-cyclic-AMP phosphodiesterase 4B (Homo sapiens), sequence (Q07343 whole entry, looked up): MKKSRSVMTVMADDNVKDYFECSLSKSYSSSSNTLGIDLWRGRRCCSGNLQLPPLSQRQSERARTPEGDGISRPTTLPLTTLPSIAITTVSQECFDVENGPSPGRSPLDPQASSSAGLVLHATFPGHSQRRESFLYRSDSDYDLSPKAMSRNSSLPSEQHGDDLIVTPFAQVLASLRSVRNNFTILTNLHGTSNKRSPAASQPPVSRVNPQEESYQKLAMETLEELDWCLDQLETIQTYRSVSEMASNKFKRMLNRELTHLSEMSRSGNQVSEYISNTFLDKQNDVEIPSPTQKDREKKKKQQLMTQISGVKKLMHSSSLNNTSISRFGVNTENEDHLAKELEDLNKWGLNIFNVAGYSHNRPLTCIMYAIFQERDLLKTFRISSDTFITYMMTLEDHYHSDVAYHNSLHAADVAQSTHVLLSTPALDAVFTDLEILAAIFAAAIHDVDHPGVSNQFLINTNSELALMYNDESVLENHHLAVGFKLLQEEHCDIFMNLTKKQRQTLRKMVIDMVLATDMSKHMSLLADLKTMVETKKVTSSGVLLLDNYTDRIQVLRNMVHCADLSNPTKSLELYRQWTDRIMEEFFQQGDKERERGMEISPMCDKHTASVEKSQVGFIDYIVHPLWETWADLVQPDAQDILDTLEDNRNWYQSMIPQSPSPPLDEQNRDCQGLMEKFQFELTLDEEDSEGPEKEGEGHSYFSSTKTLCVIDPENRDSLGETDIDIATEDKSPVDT
Luciferin 4-monooxygenase (Photinus pyralis), sequence (P08659 whole entry, looked up): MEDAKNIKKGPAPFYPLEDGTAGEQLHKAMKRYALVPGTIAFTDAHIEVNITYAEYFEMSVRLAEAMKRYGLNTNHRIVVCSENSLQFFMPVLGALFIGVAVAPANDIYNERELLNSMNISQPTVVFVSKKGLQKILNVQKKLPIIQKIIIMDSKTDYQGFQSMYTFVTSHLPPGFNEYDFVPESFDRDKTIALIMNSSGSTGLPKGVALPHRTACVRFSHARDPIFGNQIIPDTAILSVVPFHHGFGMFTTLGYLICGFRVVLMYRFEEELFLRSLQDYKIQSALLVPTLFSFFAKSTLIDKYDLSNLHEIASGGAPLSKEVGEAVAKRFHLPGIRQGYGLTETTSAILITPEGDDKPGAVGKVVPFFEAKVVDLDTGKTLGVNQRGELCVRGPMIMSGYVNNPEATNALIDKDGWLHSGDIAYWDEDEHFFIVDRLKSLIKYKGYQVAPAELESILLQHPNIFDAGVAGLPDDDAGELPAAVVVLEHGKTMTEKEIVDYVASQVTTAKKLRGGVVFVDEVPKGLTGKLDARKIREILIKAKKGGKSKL
Lysosomal acid glucosylceramidase (Homo sapiens), sequence (P04062 whole entry, looked up): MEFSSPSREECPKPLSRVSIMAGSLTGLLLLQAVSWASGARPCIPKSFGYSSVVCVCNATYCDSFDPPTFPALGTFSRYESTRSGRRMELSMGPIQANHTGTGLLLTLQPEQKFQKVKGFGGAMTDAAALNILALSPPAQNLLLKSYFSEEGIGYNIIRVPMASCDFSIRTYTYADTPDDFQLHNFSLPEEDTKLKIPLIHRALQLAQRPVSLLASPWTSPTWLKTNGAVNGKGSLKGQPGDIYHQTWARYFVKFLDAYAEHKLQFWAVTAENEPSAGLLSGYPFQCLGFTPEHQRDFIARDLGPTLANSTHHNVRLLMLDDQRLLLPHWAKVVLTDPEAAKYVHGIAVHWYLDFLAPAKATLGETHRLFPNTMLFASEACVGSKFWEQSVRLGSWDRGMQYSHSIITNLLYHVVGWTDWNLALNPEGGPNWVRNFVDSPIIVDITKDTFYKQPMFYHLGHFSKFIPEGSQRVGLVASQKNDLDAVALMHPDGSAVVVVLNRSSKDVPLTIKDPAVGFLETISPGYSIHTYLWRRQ

CN1[C@@H]2CC(OC(=O)[C@@H](CO)c3ccccc3)C[C@@H]1[C@H]1O[C@H]12 (some centres undefined)
inactive: Potency [1] > 11.4 µM | activity change, negative = inhibition [2] 20.3% | activity, negative = inhibition [3] 6.14% | Potency [4] | outcome [5] | outcome [6] | Potency [7] | Potency [8] | outcome [9] | activity, negative = inhibition ([10]; parasite line A) 11.4% | activity, negative = inhibition ([10]; parasite line B) 4.71% | Potency (3D7) | Potency (7G8) | Potency (AA1029) | Potency (AS120) | Potency (ATS189) | Potency (ATS95) | Potency (C2A) | Potency (CP185) | Potency (CP191) | Potency (CP192) | Potency (CP194) | Potency (CP201) | Potency (CP203) | Potency (CP211) | Potency (CP215) | Potency (CP217) | Potency (CP237) | Potency (CP238) | Potency (CP247) | Potency (CP250) | Potency (CP252) | Potency (CP256) | Potency (CP260)
